In PubChem BioAssay (NCI):
The panel holds about 83,000 compounds, 20% with a hit somewhere; the sample as a whole holds those more often.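 Plates (96-well) were seeded with cells, treated with compound at one concentration, and incubated for 48 hours before percent growth was determined.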 The source made the active and inactive calls. How the source made its calls: active means growth percent below 10; inactive means the rest.

system: HL-60(TB) leukemia; test: NCI-60 one-dose screen, 48 h (100 = growth as untreated, 0 = no growth, -100 = all killed); details: 10 µM unless noted

Row | Structure (SMILES) | growth
1 | Cc1nc2sc(C(=O)Nc3ccccn3)c(N)c2cc1C(C)O (stereo not given) | 34.1% (inactive)
2 | Cc1cc(N2CCN(c3ccnc4cc(Cl)ccc34)CC2)nc(NC2CCCCC2)n1 | -54.1% (active)
3 | O=[N+]([O-])c1ccc(N/N=C\c2cc(Cl)ccc2O)nc1 | -2.47% (active)
4 | CNS(=O)(=O)c1cccc(-c2ccc3c4c(n(C)c(=O)c3c2)-c2ccccc2C4=O)c1 | -4.99% (active)
5 | COc1cc2c3c(n(C4CCNCC4)c(=O)c2cc1OC)-c1cc2c(cc1C3=O)OCO2 | -50.3% (active)
6 | O=C(Nc1ccccc1O)c1ccc(CNc2ccnc(C(F)(F)F)c2)cc1 | -32.9% (active)
7 | NC(=O)C(O)(c1ccccc1)c1ccccc1 | 99% (inactive)
8 | C[N+](C)(C)CCCCCCCCCC[N+](C)(C)C | 96.5% (inactive)
9 | NS(=O)(=O)c1ccc(C(=O)N=Nc2c(O)[nH]c3c(F)cccc23)cc1 | 102% (inactive)
10 | N#Cc1c(-c2ccccc2)cc(-c2ccccc2)n(CC(=O)NO)c1=O | -56.3% (active)
11 | CCCCCCCC/C=C\CCCCCCCCOc1ccccc1CC(=O)NCC[N+](C)(C)C | 67% (inactive)
12 | COC(=O)C1=C(C)NC(C)=C(C(=O)OC)C(N2C(=O)CCC2=O)C1 (stereo not given) | 90.8% (inactive)
13 | O=C(N/N=C/C=C/c1ccc([N+](=O)[O-])o1)c1cc2ccccc2cc1O | 3.51% (active)
14 | COc1ccc(Cl)cc1NC(=O)c1cc2c([nH]1)-c1nc(N)sc1CCC2 | 56.9% (inactive)
15 | O=[N+]([O-])c1ccc(N/N=C(\C(=N/Nc2ccc([N+](=O)[O-])cc2[N+](=O)[O-])c2ccccc2)c2ccccc2)c([N+](=O)[O-])c1 | 80.5% (inactive)
16 | COc1ccc(-c2cc(-c3ccc(Cl)cc3)nc(SCCCCCCC(=O)NO)n2)cc1 | -18.2% (active)
17 | COC(=O)c1c2c(c(C)[n+]([O-])c1C)C(=O)C(NCc1ccc(Br)cc1)=CC2=O | -19.9% (active)
18 | CCOC(=O)c1c2c(n(-c3ccc(C#N)cc3)c1-c1ccccc1)C=CCC2 | 82.9% (inactive)
19 | O=C(c1ccncc1)N1N=C(c2ccc(Cl)cc2)C[C@H]1c1cn(-c2ccccc2)nc1-c1ccccc1 | 107% (inactive)
20 | COc1cnc2c(c1)C(=O)c1c-2n(CCCN2CCCC2)c(=O)c2cc(F)ccc12 | -28.7% (active)

Row | Structure (SMILES) | growth
21 | Cc1nc2c3c(ncn2n1)Oc1c(c(=O)[nH]c2ccccc12)C3c1ccc(Cl)cc1 (stereo not given) | 98% (inactive)
22 | CSc1nc2ccccc2cc1/C=[N+](\[O-])c1ccccc1 | -13.4% (active)
23 | C#CCC1(c2ccc(F)c(F)c2)NS(=O)(=O)c2ccccc21 (stereo not given) | 89.2% (inactive)
24 | COc1cccc2cc(N(C)c3nc(C)nc4c3CCC4)ccc12 | -8.85% (active)
25 | O=C(CCCCCCN1CC(=O)N2[C@H](c3ccc(Cl)cc3)c3[nH]c4ccccc4c3C[C@@H]2C1=O)NO | 1.54% (active)
26 | CCCOc1nc(SCCC)nc2c1cnn2-c1ccccc1 | 136% (inactive)
27 | CCCCCCCCCCCCN1C(C)=CS/C1=C\C=C\c1scc(C)[n+]1CCCCCCCCCCCC | -32.3% (active)
28 | CCN1CCCC(Nc2cc(C)nc(/N=C(/N)Nc3ccc(Cl)c(Cl)c3)n2)C1 (stereo not given) | -42.7% (active)
29 | O=C(O)CN1C(=O)CCC1=O | 134% (inactive)
30 | S=c1c2ncccc2c(-c2ccccn2)nn1Cc1ccccn1 | 71.6% (inactive)
31 | COc1cc2ncnc(Oc3cccc(NC(=O)Nc4cc(C(C)(C)C(F)(F)F)on4)c3)c2cc1OC | 12.1% (inactive)
32 | O=C1/C(=C\c2ccccc2)CN(C(=O)c2ccccc2)C/C1=C\c1ccccc1 | 29.6% (inactive)
33 | CC(=O)[C@@]12O[C@](C)(c3ccccc3)O[C@@H]1CC1C3CCC4=CC(=O)CC[C@]4(C)C3CC[C@@]12C (stereo not given in full) | 0.639% (active)
34 | O=C1C=CC2(NN=C(c3ccccc3)N2c2cccc(Cl)c2)C(Cl)=C1 (stereo not given) | 33% (inactive)
35 | CCC1=CC2CN(C1)Cc1c([nH]c3ccccc13)[C@@](C(=O)OC)(c1cc3c(cc1OC)N(C)[C@H]1[C@@](O)(C(=O)OC)[C@H](OC(C)=O)[C@]4(CC)C=CCN5CC[C@]31[C@@H]54)C2 (stereo not given in full) | -15.6% (active)
36 | CCC(=O)Oc1c(C)cc(O)c2ccccc12 | 68.8% (inactive)
37 | CO[C@H](C(=O)[C@@H](O)[C@@H](C)O)[C@@H]1Cc2cc3cc(O[C@H]4C[C@@H](O[C@H]5C[C@@H](O)[C@H](O)C(C)O5)[C@H](O)C(C)O4)c(C)c(O)c3c(O)c2C(=O)[C@H]1O[C@H]1C[C@@H](O[C@H]2C[C@@H](O[C@H]3C[C@](C)(O)C(=O)C(C)O3)[C@@H](O)C(C)O2)[C@H](O)C(C)O1 (stereo not given in full) | 2.34% (active)
38 | CCN1CCN(c2cc(C(=O)Nc3cccc(Nc4ccc5c(OC)cccc5n4)c3)cc(C(F)(F)F)c2)CC1 | 62.6% (inactive)
39 | O=C1/C(=C/c2ccc(Br)cc2)C=C(c2ccccc2)N1CCc1ccccc1 | 83.8% (inactive)
40 | OC1COC(OCc2ccccc2)C(O)C1O (stereo not given) | 101% (inactive)
